Rows were chosen to be rich in hits. Some 21% of all compounds tested hit in one or more screens of this group.
Cycloheximide cs: Cycloheximide Counterscreen for Small Molecule Inhibitors of Shiga Toxin. actives 12% (n = 300,000). cell reporter, cycloheximide protein synthesis inhibition counterscreen. max response, %; in the data active means max response mostly above about 13%, no sharp cut-off; inactive means mostly below about 14%; further: read at 38.3 µM for the half of the compounds with a filed dose; 0% is about no effect
NS1 inh: qHTS Assay for Inhibitors of Influenza NS1 Protein Function | Potency, µM (series often up to 46.1 µM), for the others: at the highest dose activity, positive = more growth | actives 0.4% (n = 270,000); calls by dose curve; further: potency means the concentration at half of the fitted maximal effect; actives are rising curves; nearly all actives have a fitted effect of over 50% in size
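Recovery from NS1-induced slow growth read by OD600 in budding yeast switched to galactose assay medium (pH 6.0, -URA) at 1:100 dilution. Compound 23 nl per well; the matching strain lacking NS1 serves as control.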
Pf growth 96h: Primary qHTS for delayed death inhibitors of the malarial parasite plastid, 96 hour incubation | P. falciparum luciferase reporter growth, 96 h | Potency, µM (highest dose often 28.7 µM), for the others: top-dose activity change, negative = inhibition, actives largely listed as inhibitors | actives 6.9% (n = 320,000) | AID 504834, 2011; further: potency means the concentration at half of the fitted maximal effect; on the % scale 0 is the no-effect control and ±100 the full control effect
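Readout is luminescence from an integrated firefly luciferase in P. falciparum. Red cells, 2% hematocrit and 0.05% parasitemia final, were cultured with compound through two parasite generations (96 hours) at 37 C, 5% CO2.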
Pf growth 48h: Primary qHTS for delayed death inhibitors of the malarial parasite plastid, 48 hour incubation | actives 5.9% (n = 310,000) | AID 504832, 2011 | P. falciparum luciferase growth in erythrocytes, 48 h | Potency, µM (highest dose often 28.7 µM), for the others: at the top dose activity change, negative = inhibition, hits mostly inhibitors; further: potency means the concentration at half of the fitted maximal effect; on the % scale 0 is the no-effect control and ±100 the full control effect
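Luciferase-expressing parasites in RBCs, 2% Hct / 0.1% parasitemia final; RPMI 1640 + 0.5% Albumax; 37 C, 5% CO2, one generation; luminescence read-out, lower signal = inhibition.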
SARS PLpro yeast: qHTS of Yeast-based Assay for SARS-CoV PLP; AID 485353, 2010; S. cerevisiae expressing SARS-CoV PLpro, growth rescue; actives 0.19% (n = 330,000); Potency, µM (series often up to 32.9 µM), without a hit: at the top dose activity, positive = growth rescue, hits mostly activators; calls by dose curve; further: potency means the concentration at half of the fitted maximal effect; 0% is about no effect; nearly all actives have a fitted effect of over 55% in size
Shiga inhibitor: A qHTS for Small Molecule Inhibitors of Shiga Toxin. Vero cells, Shiga toxin protein synthesis inhibition reporter. inhibition, % at 38.7 µM. actives 9.2% (n = 290,000); in the data active means inhibition mostly above about 28%, no sharp cut-off; inactive means mostly below about 43%; further: 0% is about no effect
* marks the source's active call; other numbers are inactive results; u = inconclusive; x = not tested or not shown; ! = a repeat was not active; [ ] = dose if it differs, or a comment. Unless noted, the call rests on the fitted dose curve; in most records, active means well fitted inhibition curve with a large enough effect; inconclusive means small, poorly fitted or top-dose-only effect, or another doubt; inactive means no such curve, though single readings can be large or run the other way.

SMILES	Cycloheximide cs	NS1 inh	Pf growth 96h	Pf growth 48h	SARS PLpro yeast	Shiga inhibitor
CC(C)NC(NC(=O)/C=C/c1ccccc1)C(Cl)(Cl)Cl (stereo not drawn)	1	-5%	1µM*	2%	-1%	-20
CSCC(=O)NC1CCCc2c1cnn2-c1ccc(C)c(C)c1 (stereo not drawn)	14	-9%	u	-2%	-2%	58*
Cc1[nH]c2ccccc2c1/C=N/Nc1nc2ccccc2[nH]1	43*	-5%	3%	u	-10%	112*
CC(=O)c1ccc(NC(=S)NCCc2ccccn2)cc1	43*	4%	8%	35%	14%	21*
Cc1ccc(SCC(=O)N/N=C/c2ccco2)cc1	-1	-18%	u	u	-9%	-5
CCCCCC(=O)Nc1ccc2oc(-c3cncc(Br)c3)nc2c1	26*	-35%	u	28%	1%	31
O=C(O)c1ccc(-c2ccc(/C=N/Nc3ccc([N+](=O)[O-])cc3)o2)cc1	16*	-4%	-7%	-17%	-4%	92*
CC(C1CC2CCC1C2)N1CC(O)=C(c2nc3ccccc3[nH]2)C1=N (stereo not drawn)	17	-6%	3.3µM*	u	1%	12
Cc1cccn2c(=O)c3cc(C(=O)NCCN4CCOCC4)n(Cc4ccccc4)c3nc12	1	-3%	12%	31%	2%	-13
NS(=O)(=O)c1ccc(NC(=O)CSc2ccc3ccccc3n2)cc1	-3	4%	-21%	x	7%	-4
COc1ccc(C(=O)Nc2ccccc2C(=O)NC(Cc2ccc(O)cc2)C(=O)NNC(=O)c2ccncc2)cc1 (stereo not drawn)	9	x	151%	12µM*	1%	23
CN(C)S(=O)(=O)c1cccc(C(=O)Nc2ccc(S(=O)(=O)N3CCCC3)cc2)c1	-2	5%	u	12µM*	-1%	-4
COc1ccccc1C(=O)NCCC(=O)NCCC12CC3CC(CC(C3)C1)C2	1	7%	-23%	1%	-1%	-8
CN(C)c1ccc(-c2ccccc2)nn1	32*	-14%	35%	x	-2%	94*
C=CCc1cc(OC)ccc1OCCN1CC(C)OC(C)C1 (stereo not drawn)	-1	-5%	57%	-4%	-3%	x
COc1cccc(C(=O)Nc2ccc(NC(=O)C3CC=CCC3C(=O)O)cc2)c1 (stereo not drawn)	24*	4%	12µM*	150%	4%	77*
COc1ccccc1CNC(=O)C1COc2ccccc2O1 (stereo not drawn)	30*	-9%	x	47%	-5%	43*
Cc1nn(C(=O)c2cc([N+](=O)[O-])ccc2Cl)c(C)c1Br	7	0%	10%	42%	0%	14
C[C@]12c3[nH]c4ccccc4c3CCN1C(=O)C(CC(=O)NCCN1CCOCC1)C[C@@H]2C(=O)N1CCCCC1 (stereo partly drawn)	x	x	x	x	4%	x
CCCOc1c(Cl)cc(C(=O)Nc2ccc3c(c2)OCO3)cc1OCC	-2	1%	u	x	-1%	-4
COc1ccc(NC(C)C(=O)Nc2cc(C(F)(F)F)ccc2N2CCOCC2)c(OC)c1 (stereo not drawn)	2	4%	0.046µM*	0.12µM*	-28%	15
CC(OC(=O)[C@@H]1CCCN1C(=O)c1cccs1)C(=O)Nc1cccc([N+](=O)[O-])c1 (stereo partly drawn)	x	x	x	x	-17%	x
C[C@@H]1CC[C@]2(C(=O)O)CC[C@]3(C)C(=CCC4[C@@]5(C)C[C@@H](O)[C@H](O)[C@@](C)(CO)C5[C@H](O)C[C@]43C)C2[C@H]1C (stereo partly drawn)	-6	x	x	x	x	-7
CC(NS(=O)(=O)c1ccccc1)C(=O)Nc1ccc2c(c1)OCCO2 (stereo not drawn)	8	10%	7.4µM*	14%	3%	16
Cc1cccc(N/N=C(\C(N)=O)C2=NC(C)(C)Cc3ccccc32)c1	-2	-54%	4.7µM*	5.9µM*	-48%	-2
SMILES	Cycloheximide cs	NS1 inh	Pf growth 96h	Pf growth 48h	SARS PLpro yeast	Shiga inhibitor
N#Cc1ccccc1	x	x	-9%	13%	-2%	x
O=C(COc1ccccc1F)Nc1ccc2c(c1)OCCO2	56*	-6%	31%	96%	-1%	103*
CC(C)(C)NCC(O)c1cc(Cl)c(N)c(Cl)c1 (stereo not drawn)	5	-2%	11µM*!	12µM*	u	-3
C=CCN(c1ccccc1C(=O)O)S(=O)(=O)c1ccc(NC(=O)OC)cc1	-3	u	48%	2.3µM*	1%	9
CCC(C(=O)c1ccc(O)cc1)c1ccccc1 (stereo not drawn)	-4	-33%	54%	13µM*	-24%	-6
COc1cc(NC(=O)c2cccnc2SC)cc(OC)c1OC	2	x	13%	80%	1%	-6
O=C(CNCc1ccccc1)Nc1ccc(Cl)cc1	28*	-8%	76%	-7%[0.00184 µM]	-1%	79*
Nc1ccc2oc(=O)c(-c3ccccc3)cc2c1	36*	2%	53%	x	-8%	56*
CN(C(=O)C1CCN(S(=O)(=O)c2cccs2)CC1)C1CCCCC1	2	2%	1.7µM*	-16%	-2%	28
O=C(COc1ccc(Cl)cc1Cl)Nc1ccccn1	-11	-10%	x	-82%	-27%	-23
CCOC(=O)Cc1csc(NC(=O)c2c(-c3c(Cl)cccc3Cl)noc2C)n1	-3	u	u	u	-8%	-20
CCCn1c2ccc(F)cc2c2nnc(NN)nc21	-5	x	1%	u	-4%	-5
Cc1cc(Br)ccc1OCCn1ccnc1	-5	-12%	u	-11%	-26%	13
COc1ccc(C2C3C=CCC(c4cccc(/C=C/c5ccccc5)c4)C3C(=O)N2Cc2ccccc2)cc1Cl (stereo not drawn)	36*	x	x	x	x	36*
COC(=O)C1C(=O)C2=C(CC1C)NC(C)=C(C(=O)OCc1ccc(OC)cc1)C2c1ccc(C)o1 (stereo not drawn)	-2	-45%	u	u	0%	3
O=C1CC(Nc2cc(=O)[nH]c(=O)[nH]2)C(=O)N1c1ccccc1Cl (stereo not drawn)	6	-35%	14%	21%	2%	-7
CCN1CCN(S(=O)(=O)c2ccc(Cl)c(C(=O)N(CC)Cc3ccccc3)c2)CC1	x	x	-1%	u	-3%	x
CCOC(=O)c1sc2nc(NC(=O)C(C)(C)C)sc2c1C	36*	18%	-91%	x	-16%	105*
COC(=O)c1sc(N)c(C(=O)OC)c1CSc1nnnn1C	-6	3%	9.3µM*	10µM*	-1%	-14
COc1cc2ccccc2cc1C(=O)Nc1cc(C)ccn1	42*	-28%	14%	70%	-10%	104*
CCOC(=O)Nc1ccc(C(N)=O)cc1	6	-6%	2%	-3%	-5%	12
O=C(Cn1nnc(-c2cccc(C(F)(F)F)c2)n1)N1CCOCC1	2	-2%	27%	13%	0%	-4

Screening results from PubChem.
